According to PubChem BioAssay AID2496 (Sanford-Burnham Center for Chemical Genomics, 2010):
The source made the active and inactive calls. Cut-off read from the data, not from the text of the source: active = IC50 below about 40 µM; inactive = the rest.

Assay: compound optical interference in time-resolved FRET – biochemical, fluorescence ratio, artefact control, SAR follow-up (AID 2496)
Conditions: HTRF spectral interference counter-screen

Row | SMILES | IC50
1 | COc1ccc(CCNC(=O)c2cc(-c3ccco3)nc3ccccc23)cc1 | 15 µM (active)
2 | Nc1ncnc2oc(-c3ccco3)c(-c3ccco3)c12 | > 50 µM (inactive)
3 | Cc1ccc(/C=C/C(=O)NCc2ccc(S(N)(=O)=O)cc2)o1 | > 50 µM (inactive)
4 | O=C(COC(=O)c1c2c(nc3ccccc13)/C(=C/c1ccco1)CC2)NC1CCCC1 | 4.42 µM (active)
5 | CNc1nc(-c2ccccc2)[n+](-c2ccc(C)cc2)s1 | > 50 µM (inactive)
6 | O=C(NC1CCCC1)c1ccc2nc(-c3ccco3)c(-c3ccco3)nc2c1 | > 50 µM (inactive)
7 | CC(=O)NS(=O)(=O)c1ccc(NC(=O)/C=C/c2ccc(C)o2)cc1 | > 50 µM (inactive)
8 | CC(=O)Oc1ccc(N2C(=O)C3C(C2=O)C2(C)C=CC3(C)O2)cc1 (configuration not stated) | 2.86 µM (active)
9 | O=C(CSc1ccc(Cl)cc1)Nc1cccc(-c2nc3ccccc3[nH]2)c1 | 12.8 µM (active)
10 | CC(/C=C/c1ccco1)=NNC(=O)c1cccnc1 | > 50 µM (inactive)
11 | O=C(NN=Cc1ccc(F)cc1)c1cc(-c2ccco2)nc2ccccc12 | > 50 µM (inactive)
12 | COc1ccc(NC(=O)c2cc(-c3ccco3)nc3ccccc23)cc1S(=O)(=O)N1CCOCC1 | 37.2 µM (active)
